Inconclusive results are not listed. Calls of active or inactive are those of the source. Calls come from the whole dose curve.
Assay: Primary qHTS to identify inhibitors of SARS-CoV-2 cell entry (AID 1645846); note: nearly all actives have a fitted effect of over 45% in size
Settings: SARS-CoV-2 pseudovirus cell entry assay, luminescence; activity change, negative = inhibition: at 57.1 µM (top of the series) unless noted
Method in brief: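 Entry measured by luciferase signal 48 h after adding SARS-CoV-2-S pseudotyped MLV particles to HEK293-ACE2 cells preincubated 1 h with compounds. Normalisation: bald particles and spike particles.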
Potency is the fitted concentration of half-maximal effect.

Row | Structure (SMILES) | activity change, negative = inhibition | Potency
1 | Cc1ccc([N+](=O)[O-])cc1S(=O)(=O)N(C)/N=C/c1cnc2ccc(Br)cn12 | -94.8% | 
2 | COc1nc(OCc2cccc(-c3ccccc3)c2C)ccc1CNCCNC(C)=O |  | 11.2 µM (active)
3 | CC(C)(C)C[C@H]1N[C@@H](C(=O)NC2CCC(O)CC2)[C@H](c2cccc(Cl)c2F)[C@@]12C(=O)Nc1cc(Cl)ccc12 (stereo not given in full) |  | 28.2 µM (active)
4 | CC(=O)NCC(=O)N1[C@@H]2CC[C@H]1c1ccc(Nc3ncc(C(F)(F)F)c(NC4CCC4)n3)cc12 |  | 3.16 µM (active)
5 | C=C1CCC[C@]2(C)C=C3OC(=O)C(C)=C3C[C@@H]12 | -28.3% | 
6 | C/C(=N\NC(=S)N1CCC1)c1ccccn1 | -96.5% | 
7 | O=C(NCc1ccc(S(=O)(=O)c2cccc(C(F)(F)F)c2)cc1)c1cnc2[nH]ncc2c1 | -97.3% | 
8 | CCCCc1nc2cc(/C=C/C(=O)NO)ccc2n1CCN(CC)CC |  | inactive
9 | CC1(C)[C@@H](O)CC[C@]2(C)[C@H]3C(=O)C=C4[C@@H]5C[C@@](C)(C(=O)O)CC[C@]5(C)CC[C@@]4(C)[C@]3(C)CC[C@@H]12 |  | inactive
10 | COc1cccc(-c2cc(F)ccc2C2Cc3nc(N)nc(C)c3C(=O)N2)n1 (stereo not given) | -91.7% | 
11 | C=C1CC[C@@H]2[C@](C)(CO)[C@H](O)CC[C@@]2(C)[C@@H]1C/C=C1/C(=O)OC[C@H]1O |  | 25.1 µM (active)
12 | Cc1cnc(NC(=O)c2cc(Oc3cnc(C(=O)N(C)C)nc3)c3cc(C)oc3c2)cn1 | -4.66% | 
13 | NC(=O)c1ccc2nc(-c3ccc(C4(N)CCC4)cc3)c(-c3ccccc3)n2n1 |  | 25.1 µM (active)
14 | COc1ccc(S(=O)(=O)N[C@@H](CNc2nc(C)nc(N3CCC(c4ccc5c(n4)NCCC5)CC3)c2C)C(=O)O)cc1 | -3.98% | 
15 | COc1cc(OC)c(/C=C/S(=O)(=O)Cc2ccc(OC)c(NCC(=O)O)c2)c(OC)c1 | -75.7% | 
16 | FC(F)(F)c1ccc(CNc2ccc(Cc3c[nH]c4ncccc34)cn2)cc1 |  | 20 µM (active)
17 | CC[C@H](C)[C@@H]([C@@H](CC(=O)N1CCC[C@H]1[C@H](OC)[C@@H](C)C(=O)N[C@@H](Cc1ccccc1)c1nccs1)OC)N(C)C(=O)[C@@H](NC(=O)[C@H](C(C)C)N(C)C)C(C)C | -79.3% | 
18 | Nc1nccc2c1ncn2[C@@H]1C=C(CO)[C@@H](O)[C@H]1O | -51.3% | 
19 | O=C(NO)c1cnc(NC2(c3ccccc3)CC2)nc1 |  | inactive
20 | Cc1cc(C)cc(NC(=O)Cc2ccc(OC(C)(C)C(=O)O)cc2)c1 |  | inactive
21 | Nc1ccc(/C=C/C(=O)NCc2cc3cc(-c4ccc(C(=O)N5CCC(F)(F)CC5)cc4)cc(-c4ccc(F)cc4)c3o2)cn1 | -96.3% | 
22 | COc1ccc(N2C(=O)N(c3c(C)cccc3Cl)Cc3cnc(Nc4ccc(C5CCN(C)CC5)cc4OC)nc32)nc1 |  | 35.5 µM (active)
23 | O=C(/C=C/c1cccnc1)NCCCCC1CCN(C(=O)c2ccccc2)CC1 | -96.7% | 
24 | CC(C)Nc1cc(-c2c[nH]c(C(=O)N[C@H](CO)c3cccc(Cl)c3)c2)c(Cl)cn1 |  | 31.6 µM (active)
25 | Cc1cc(CC(C)CC(C)(C)C)n(O)c(=O)c1 (stereo not given) |  | 20 µM (active)
26 | CNCc1ccc(C)c(NC(=O)c2ccc(Nc3nc(-c4ccccc4)c4ccccc4n3)cc2)c1 |  | 14.1 µM (active)
27 | COc1cccc2c1c(O)c(C(=O)N(C)c1ccc(C(F)(F)F)cc1)c(=O)n2C | -9.47% | 
28 | O=C(NO)c1cnc(N2C[C@H]3C[C@@H]2CN3c2cc(C(F)(F)F)ccn2)nc1 |  | inactive
29 | COc1cc2nc(-c3cc(F)ccc3O)nc(N[C@@H]3CNC[C@H]3C(C)(C)O)c2cc1OC |  | 5.01 µM (active)
30 | C[C@H](CCC(=O)O)[C@H]1CC[C@H]2[C@@H]3[C@H](O)C[C@@H]4C[C@H](O)CC[C@]4(C)[C@H]3CC[C@]12C | -12.9% | 

From PubChem BioAssay (NCATS)
